# PfG6PD inh – PfG6PD (Plasmodium falciparum) enzyme inhibition | PfGluPho enzyme, NADPH resazurin-diaphorase fluorescence | inhibition, % at 20 µM | hit rate 0.78% among 350,000 | AID 504690;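 active means inhibition reaching at least a set limit at 20 µM in the primary screen, cut at about 59% in these data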;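 further: 0% = DMSO wells with substrate and 100% = DMSO wells lacking glucose-6-phosphate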
# FAS-TE inh – FAS thioesterase (human) inhibition; hit rate 0.67% among 360,000; P49327; recombinant FAS-TE, OMFH fluorogenic substrate, fluorescence endpoint; inhibition, % at 15 µM;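 active means compounds whose normalised, plate-corrected inhibition of enzyme fluorescence in the single-dose primary screen is 50% or more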;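 further: 0% = DMSO with enzyme and 100% = substrate without enzyme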
# CRFR2-BP ag – CRF-BP/CRF-R2 complex agonism; HEK293 CRF-R2/CRF-BP, calcium dye fluorescence (FLIPR); percent of saturating CRF peptide response; activation, % at 13.2 µM; hit rate 0.46% among 350,000;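 active means activation of at least 50%, plus an integration ratio under a set limit after plate pattern correction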;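 further: plate controls were neutral control wells without compound for no effect and CRF at EC100 for full effect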
# aDG glyco up – increases alpha dystroglycan glycosylation | Pro5-aDG cells, alpha-DG glycosylation AlphaScreen (IIH6); 0% Pro5, 100% B10-LARGE cell signal | hit rate 0.22% among 360,000 | activation, % at 10 µM;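 active means activation of at least 8% versus controls, or a plate z-score of at least 8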;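 further: Pro5 are CHO cells carrying HIG-tagged alpha-DG that lacks glycosylation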
# H9c2 protect – modulators protecting cardiomyocytes from myocardial damage | H9c2 cardiomyocytes, H2O2 injury protection, ATPLite, 2 h | protection from H2O2 cell death, % at 20 µM | hit rate 0.63% among 360,000 | AID 588492;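 active means compounds giving at least 50% protection of heart cells from peroxide-induced death in the single-dose screen, raw or plate-pattern-corrected value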;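 further: 0% = DMSO wells with peroxide and 100% = DMSO wells without peroxide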
# CRFR2-BP antag – blocks CRF-induced signaling of the CRF-BP/CRF-R2 complex. HEK293 CRF-R2/CRF-BP, CRF-induced calcium fluorescence. inhibition, % at 11.8 µM. hit rate 0.59% among 350,000;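 active means inhibition of the ligand-induced calcium signal above about 50% at the single tested concentration, limit read from the data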
# PfGluPho conf – confirmation of Plasmodium falciparum G6PD inhibitors; hit rate 34% among 2,400; shares compounds with PfG6PD inh; recombinant PfGluPho, NADPH-diaphorase-resazurin fluorescence; inhibition, % at 20 µM; AID 504753;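 active means inhibition of at least 50% at 20 µM in any single replicate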;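 further: 0% = DMSO with substrate and 100% = DMSO lacking glucose-6-phosphate substrate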
# Diaph ctr 10uM – diaphorase inhibition or oxidation at 10 uM NADPH. shares compounds with PfG6PD inh. diaphorase-coupled resazurin reduction, fluorescence, NADPH 10 uM. inhibition, % at 20 µM. hit rate 39% among 820. AID 504862;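 active means average inhibition reaching 50% or more with the compound at 20 µM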;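 further: resorufin red fluorescence formed as diaphorase reduces resazurin using NADPH; 0% = DMSO with enzyme and 100% = DMSO without enzyme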
# Diaph ctr 30uM – inhibits diaphorase or oxidizes, flagging false PfG6PD hits; shares compounds with PfG6PD inh; Diaphorase/resazurin coupled assay, resorufin fluorescence, 30 uM NADPH; inhibition, % at 20 µM; hit rate 29% among 820; AID 504863;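 active means inhibition averaging 50% or more, tested at 20 µM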;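 further: 0% = DMSO with enzyme and 100% = DMSO wells lacking diaphorase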
# An asterisk follows results filed as active; nt = not tested or not shown. This is a sample that favours compounds with a hit; in the whole collection about 3.2% have one here.
SMILES,PfG6PD inh,FAS-TE inh,CRFR2-BP ag,aDG glyco up,H9c2 protect,CRFR2-BP antag,PfGluPho conf,others
CN1C(=O)C(N=Nc2ccc([N+](=O)[O-])cc2)SC1=S (stereo unspecified),105.8*,-0.3,70.3*,0.1,-10.2,68.1*,52.0*,Diaph ctr 10uM=54.0*;Diaph ctr 30uM=34.2
CCCc1cc(=O)oc2cc(C)cc(OC(C)C(=O)NCCN3CCOCC3)c12 (stereo unspecified),-13.2,-0.8,0.5,-0.5,-2.0,-6.2,nt,
COc1ccc(NC(=O)CS(=O)CC(=O)Nc2cccc3cccnc23)cc1 (stereo unspecified),6.0,-2.3,0.2,-0.2,-0.6,-0.1,nt,
O=C(CSc1cccc2cccnc12)N/N=C/c1ccc(F)cc1,84.7*,-0.8,-0.1,0.1,-9.5,-5.0,64.9*,Diaph ctr 10uM=61.1*;Diaph ctr 30uM=53.8*
O=S(=O)(Nc1cc(Sc2ncn[nH]2)c(O)c2ccccc12)c1ccccc1,101.6*,-13.7,4.8,-0.4,-16.4,-65.3,98.4*,Diaph ctr 10uM=52.6*;Diaph ctr 30uM=46.0
CC(=O)Nc1ccc(OCC(=O)NC(C)c2ccc(F)cc2)cc1 (stereo unspecified),14.3,-4.1,1.6,-0.3,10.0,-3.6,nt,
O=[N+]([O-])c1ccc(CN2CC(N3CCCC3)CS2(=O)=O)cc1 (stereo unspecified),7.7,-5.6,2.2,-0.3,-10.9,0.9,nt,
CCN1/C(=C/C=C/C=C/C=C/c2sc3ccccc3[n+]2CC)Sc2ccccc21,64.4*,-81.5,3.9,3.1,-20.1,-20.8,96.2*,Diaph ctr 10uM=33.5;Diaph ctr 30uM=33.1
CN(C)c1ccc2nc3ccc(=[N+](C)C)cc-3sc2c1,112.1*,-2.5,-0.9,46.7*,-29.7,14.4,84.0*,Diaph ctr 10uM=79.5*;Diaph ctr 30uM=78.3*
COc1ccc(CCNc2nc(C)c(C(C)=O)s2)cc1OC,61.0*,-6.9,0.1,0.2,1.0,-1.3,20.0,
COc1ccc(F)cc1S(=O)(=O)Nc1ccc(C)cc1,63.4*,-1.8,1.7,0.4,-8.2,3.9,36.8,
CC1(OC(=O)CCc2ccccc2)C(=O)C=C2C=C(c3ccc(C#N)cc3)N(C3CCCCC3)C=C2C1=O (stereo unspecified),75.0*,7.8,1.7,0.2,1.8,16.0,26.0,
CN(C)c1ccc2nc3ccc(=O)cc-3sc2c1,78.3*,-8.6,8.0,4.9,-17.3,0.7,49.2*,Diaph ctr 10uM=24.0;Diaph ctr 30uM=28.5
O=C(Nc1ccccc1)c1ccsc1,1.8,-8.6,1.4,0.0,-3.3,-6.5,nt,
COC(=O)C1(Cc2ccccc2)NC(c2ccc(F)cc2)C2C(=O)N(C)C(=O)C21 (stereo unspecified),-4.8,0.6,10.4,0.2,5.1,22.8,nt,
CCOC(=O)c1c(NC(=O)C2CCCO2)sc(C)c1C (stereo unspecified),7.1,6.0,1.4,0.1,-2.4,2.7,nt,
Oc1c(Br)cc(/C=N/Nc2nncc3ccccc23)cc1Br,62.7*,nt,0.6,nt,nt,10.6,-10.7,
CC(C)(C)c1ccc(C(=O)Nc2cccc([N+](=O)[O-])c2)cc1,74.0*,46.4,-0.2,1.2,-9.6,-19.4,-0.7,
CC[C@H](CO)Oc1cc(NCc2cccc(N)c2)c2ncn(C(C)C)c2c1,nt,-5.6,nt,0.0,nt,nt,nt,
CC1(C)CC(=O)C2=C(C1)N(Cc1ccco1)C(=O)C2(NC(=O)c1cccnc1)C(F)(F)F (stereo unspecified),-5.7,-9.6,-0.4,0.0,-3.4,-9.8,nt,
O=C1C=CC(=O)C(C2=C3C(=O)N(CCc4ccccc4)CC(=O)N3CCC2)=C1,110.0*,nt,1.6,nt,nt,-8.0,114.0*,Diaph ctr 10uM=98.8*;Diaph ctr 30uM=82.2*
Cc1ccc(NC(=O)c2ccc(C(=O)c3ccccc3)cc2)nc1,20.6,0.6,-0.4,0.2,-10.8,6.6,nt,
NC(=O)C1(c2ccccc2)OC1c1ccccc1 (stereo unspecified),13.8,3.8,-1.8,-0.1,-2.7,-2.3,nt,
CC(=NNC(=S)N1CCN(c2ccccn2)CC1)c1ccccn1,83.6*,-7.3,-3.2,0.0,47.7,15.5,29.7,
COc1ccc(CN(C)C(=O)c2cccc(NC(=O)CC3SC(N4CCCCC4)=NC3=O)c2)c(OC)c1 (stereo unspecified),1.9,-6.4,1.8,0.8,-9.9,-0.6,nt,
SMILES,PfG6PD inh,FAS-TE inh,CRFR2-BP ag,aDG glyco up,H9c2 protect,CRFR2-BP antag,PfGluPho conf,others
O=C(Nc1ccc2nc(-c3ccco3)c(-c3ccco3)nc2c1)N1CCN(c2ccccn2)CC1,81.0*,4.8,3.7,-0.2,116.6*,4.4,20.4,
Cc1ccc(S(=O)(=O)SC/C=C/CSS(=O)(=O)c2ccc(C)cc2)cc1,116.2*,-6.8,3.8,-0.1,9.7,21.8,65.6*,Diaph ctr 10uM=-20.6;Diaph ctr 30uM=-4.8
CCN1CCN(c2nc(C)nc3c2sc(=S)n3C)CC1,76.3*,0.5,-2.9,0.1,7.4,-9.1,62.4*,Diaph ctr 10uM=-18.9;Diaph ctr 30uM=-14.6
O=[N+]([O-])c1cc2c(cc1/C=N/Nc1nc(N3CCCC3)nc(N3CCCC3)n1)OCO2,14.3,21.2,-1.1,0.2,15.6,12.8,nt,
COc1ccc(N2CCN(C(=S)NCCc3ccccc3)CC2)cc1,-1.4,6.1,-2.6,0.5,-8.4,-9.9,nt,
CCOC(=O)c1[nH]c2ccc(F)cc2c1NC(=O)Nc1ccccc1OC,12.1,-3.1,2.4,-0.2,0.6,-9.6,nt,
CCn1c([N+](=O)[O-])nc2c1c(=O)[nH]c(=O)n2C,66.7*,1.1,1.6,-0.9,-7.5,10.9,51.9*,Diaph ctr 10uM=36.9;Diaph ctr 30uM=32.3
CC1(C)Nc2ccc(O)cc2-c2c1ssc2=S,72.0*,-3.4,-2.6,0.8,-6.0,10.3,54.5*,Diaph ctr 10uM=0.2;Diaph ctr 30uM=9.7
CCN=c1scc(C)n1/N=C/c1ccc(O)c(O)c1O,80.5*,-7.0,-0.1,-0.2,17.2,-22.3,72.5*,Diaph ctr 10uM=25.0;Diaph ctr 30uM=36.5
CCOC(CNc1ncnc2c1cnn2C)OCC,-1.9,-4.9,-2.4,-0.2,9.7,0.5,nt,
Cc1ccc(NC(=O)c2cc([N+](=O)[O-])ccc2N2CCOCC2)cc1S(=O)(=O)N(C)C,78.1*,37.7,-2.8,-0.3,16.0,40.2,35.2,
COC1=C(N)C(=O)c2nc(C)ccc2C1=O,108.6*,29.7,3.8,6.6,-20.5,13.2,93.2*,Diaph ctr 10uM=49.0;Diaph ctr 30uM=56.8*
COC(=O)c1ccc(O)cc1,2.3,-6.8,0.5,0.0,8.8,10.3,nt,
O=C(Nc1cccc([N+](=O)[O-])c1)c1ccc2ccccc2c1O,77.6*,27.6,26.0,0.5,-22.9,33.3,8.2,
CNC(=S)N/N=C/c1cccc(OCc2ccccc2F)c1,42.3,26.9,1.1,2.7,-25.0,-7.9,nt,
C[C@H](NC(=O)C1CCN(S(=O)(=O)c2ccccc2)CC1)C(=O)NCc1cccc(Cl)c1,-0.3,6.4,0.2,0.0,-3.6,-1.6,nt,
